This passage reports z-score results from PubChem BioAssay.

Molecules are shown by their SMILES. Calls of active or inactive are those of the source.

Assay [1] in a line: compound effects on lung adenocarcinoma cell viability – A549, calcein-AM fluorescence, 48 h, basal, profiling panel (AID 1162). Conditions: higher = more signal.
A short description of assay [2]: compound effects on differentiated 3T3-L1 adipocyte viability – cell-based, 3T3-L1 adipocytes, calcein-AM fluorescence, 48 h, basal, profiling panel (AID 1163). Conditions: 3T3-L1 adipocytes viability, higher = more signal.
Assay [3] is described as follows: compound effects on hepatocellular carcinoma cell viability – HepG2, calcein-AM fluorescence, 48 h, basal, profiling panel (AID 1164). Conditions: higher = more signal.
Assay [4] is described as follows: compound effects on multiple myeloma cell viability – MM1S, calcein-AM fluorescence, 48 h, basal, profiling panel (AID 1165). Conditions: higher = more signal.
Assay [5] is described as follows: calcein-AM signal in unstimulated myeloma cells – cell-based, calcein-AM fluorescence, 48 h, PK04 Diversity Set, profiling panel (AID 1166).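 Further: cells grown under basal conditions without added stimulus.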 Conditions: RPMI8226 myeloma viability, higher = more signal.
Assay [6] in a line: JC-1 mitochondrial signal, unstimulated HepG2 cells – cell-based, JC-1 fluorescence, 24 h, 100 nL compound, profiling panel (AID 1167). Conditions: HepG2 mitochondrial potential, higher = more signal.
Assay [7] can be described thus: JC-1 mitochondrial signal, unstimulated adipocytes – cell-based, JC-1 fluorescence, 3T3-L1 adipocytes, 24 h, 100 nL compound, profiling panel (AID 1168). Conditions: JC-1 mitochondrial fluorescence, higher = more signal, called active from +8 up or from −8 down.
Assay [8] is described as follows: JC-1 mitochondrial signal, unstimulated myeloma cells – cell-based, JC-1 fluorescence, RPMI8226, 24 h, 100 nL compound, profiling panel (AID 1169). Conditions: JC-1 mitochondrial potential fluorescence, higher = more signal.
Assay [9] in a line: JC-1 mitochondrial signal, unstimulated MM1S myeloma – cell-based, JC-1 fluorescence, 24 h, 100 nL compound, profiling panel (AID 1170). Conditions: MM1S mitochondrial potential, higher = more signal.
The nature of assay [10]: resazurin metabolic signal in A549 cells – cell-based, resazurin fluorescence, 24 h, PK04 Diversity Set, profiling panel (AID 1171). Conditions: A549 viability, higher = more signal, called active from +8 up or from −8 down.
Further: test concentration not given here.

For `CC(C)(C)OC(=O)N1[C@@H](C=C(Br)Br)COC1(C)C`, the z-score in assay [1] was 0.4; in [2], 0.46; in assay [3] it was 1.32; in assay [4], -0.255; in assay [5], -0.639; in assay [6] it was 0.175. For the same molecule, the z-score in [7] is 1.2 (inactive); in assay [8] it was -0.187; in assay [9], 0.548; in assay [10], -1.4 (inactive).
Take `CN1C(=O)C2C=CC(C(O)c3cccs3)N(N(c3ccccc3)c3ccccc3)C2C1=O` (stereo not given): the z-score in assay [1] was -0.404; in assay [2] it was -1.97; in assay [3], 0.44; in assay [4] it was 0.442; in [5], 0.398; in [6] it was 0.27. For the same molecule, the z-score is -1.02 (inactive) in assay [7], -0.24 in assay [8], -0.694 in assay [9] and -0.659 (inactive) in [10].
Turning to `COCCOC(=O)N1C(=O)[C@@]2(c3ccccc31)[C@H](C(=O)Nc1nc3ccccc3s1)[C@H]1C(=O)O[C@H](c3ccccc3)[C@H](c3ccccc3)N1[C@@H]2c1ccccc1OCCO`, the z-score in assay [1] was -0.905; in [2], 0.679; in [3] it was -0.899; in [4] it was -0.975; in [5] it was -1.48; in assay [6], -2.27. The z-score was 2.21 (inactive) in assay [7], -0.796 in assay [8], -0.61 in assay [9] and 0.101 (inactive) in [10].
Consider `COC(=O)[C@@]1(Cc2ccc(F)cc2)[C@H]2c3cc(C(=O)N4CCCC4)n(C[C@H](O)CO)c3C[C@H]2CN1C(=O)c1ccccc1`, for which the z-score is -1.21 in assay [1]; 0.24 in assay [2]; -0.674 in [3]; -0.26 in assay [4]; -1.07 in assay [5]; -0.438 in [6]. For the same molecule, the z-score in assay [7] is -1.11 (inactive); in assay [8], -0.663; in assay [9], -0.371; in assay [10], 0.467 (inactive).
As for `CCCCCCc1nc(-c2ccc(OC)nc2)c(C)c2c1[Si](C(C)C)(C(C)C)OC2`, the z-score was -0.405 in [1]; 1.26 in assay [2]; 0.002 in assay [3]; -2.26 in assay [4]; -2.79 in assay [5]; 0.103 in assay [6]. Moreover, the z-score in [7] is 0.251 (inactive); in assay [8], -0.641; in [9], 0.498; in assay [10], 0.863 (inactive).
In the case of `C[C@]1(C(=O)O)c2ccccc2C(=O)N(Cc2cc(C(F)(F)F)cc(C(F)(F)F)c2)[C@H]1c1ccc(CO)cc1`, the z-score was -0.557 in [1]; 0.261 in [2]; -0.164 in assay [3]; -0.103 in assay [4]; -0.329 in assay [5]; -0.244 in assay [6]. The z-score in [7] is -0.107 (inactive); in assay [8], -0.117; in assay [9] it was -0.468; in [10], 0.449 (inactive).
Consider `COc1ccc([Si](C)(C)[C@@H]2[C@@H](CC(=O)N3Cc4ccccc4C[C@H]3CO)O[C@]3(C(=O)N(Cc4ccc(I)cc4)c4ccccc43)[C@H]2C)cc1`, for which the z-score in [1] was -0.806; in assay [2] it was 0.62; in assay [3] it was -0.435; in assay [4], -1.98; in assay [5], -0.588; in assay [6] it was 0.81. The z-score in assay [7] was 0.124 (inactive); in assay [8], -0.531; in [9] it was 0.122; in assay [10], -0.663 (inactive).
On to `O=C1O[C@@H](c2ccccc2)[C@@H](c2ccccc2)N2[C@@H](c3ccc(OCCO)cc3)[C@]3(C(=O)Nc4ccc(C#CC5=CCCCC5)cc43)[C@@H](C(=O)Nc3nc4ccccc4s3)[C@H]12`, for which the z-score was 0.583 in [1]; 0.0884 in assay [2]; 0.803 in assay [3]; -1.69 in assay [4]; -2.18 in assay [5]; -3.08 in assay [6]. Also, the z-score in [7] is -0.395 (inactive); in assay [8], -1.12; in assay [9] it was -1.92; in [10], -1.27 (inactive).
For `C=CCNC(=O)[C@@H]1[C@H]2C(=O)O[C@H](c3ccccc3)[C@H](c3ccccc3)N2[C@H](c2ccc(O)cc2)[C@@]12C(=O)N(C(=O)OCCOC)c1ccc(C#CCC(C(=O)OC)C(=O)OC)cc12`, the z-score is 0.468 in assay [1]; 0.0473 in assay [2]; 0.419 in assay [3]; -1.83 in assay [4]; -2.88 in [5]; 0.206 in [6]. The z-score was 0.605 (inactive) in [7], -0.161 in assay [8], -0.012 in assay [9] and -0.419 (inactive) in assay [10].
As to `COCCOC(=O)N1C(=O)[C@@]2(c3cc(C#CCNC(N)=O)ccc31)[C@H](C(N)=O)[C@H]1C(=O)O[C@H](c3ccccc3)[C@H](c3ccccc3)N1[C@@H]2c1ccc(O)cc1`, the z-score in assay [1] is 1.05; in assay [2], -0.142; in assay [3], 0.779; in [4], 0.394; in assay [5], -0.896; in assay [6] it was -0.507. The z-score was -0.0468 (inactive) in assay [7], -0.883 in [8], 0.326 in assay [9] and 1.22 (inactive) in assay [10].
Take `CC(C)(C)OC(=O)CC[C@]1(C(N)=O)N=C(c2ccc(OCCCO)cc2)O[C@H]1c1ccccc1N=[N+]=[N-]`: the z-score was -0.263 in assay [1]; -0.251 in [2]; 0.934 in [3]; 0.381 in [4]; 0.882 in assay [5]; -0.445 in assay [6]. The z-score is -0.109 (inactive) in assay [7], -0.132 in assay [8], -1 in [9] and 0.066 (inactive) in assay [10].
On to `COc1ccc(NN2C(C(O)c3ccccc3)C=CC3C(=O)N(C4CCCCC4)C(=O)C32)cc1` (stereo not given), for which the z-score was -0.408 in [1]; -0.503 in assay [2]; 0.0544 in assay [3]; -1.37 in [4]; -1.82 in assay [5]; -0.536 in assay [6]. For the same molecule, the z-score was 0.0258 (inactive) in assay [7], -0.335 in assay [8], -0.253 in [9] and 1.67 (inactive) in assay [10].
For the molecule `COc1ccc(NN2C(C(O)c3ccc(F)cc3)C=CC3C(=O)N(C4CCCCC4)C(=O)C32)cc1` (stereo not given), the z-score in assay [1] was -0.705; in assay [2] it was -0.17; in [3], -0.0716; in [4] it was -1.05; in [5] it was -1.08; in assay [6], -0.496. The z-score is -1.23 (inactive) in assay [7], -0.169 in assay [8], -0.191 in assay [9] and 0.227 (inactive) in assay [10].
In the case of `CC1CC/C=C\[C@H]2OC34C=CCN(CCN5CCOCC5)C(=O)[C@H]3N(C(CO)C(C)C)C(=O)[C@@H]4C2C(=O)O1` (stereo not given in full), the z-score in assay [1] was 0.0685; in assay [2] it was -1.26; in [3], 0.545; in [4], -0.515; in assay [5], 0.0582; in assay [6] it was -0.989. The z-score was -0.161 (inactive) in assay [7], 0.19 in [8], -0.308 in assay [9] and -0.37 (inactive) in [10].
As to `COCCCNC(=O)[C@@]1(Cc2ccccc2I)c2ccccc2C(=O)N(Cc2ccccc2OC)[C@H]1c1ccc(CO)cc1`, the z-score in assay [1] is 0.0588; in assay [2] it was -0.188; in [3], -0.387; in assay [4], -0.686; in assay [5], -1.58; in [6], 1.44. In addition, the z-score in assay [7] is -0.217 (inactive); in assay [8] it was -0.533; in assay [9], -0.151; in [10], -0.113 (inactive).
